Measured values reported in PubChem BioAssay (Tox21).
Values without a mark were called inactive. Results filed as inconclusive are left out. A call without a number means that no potency is given here. Active and inactive are the calls of the source. Calls come from the whole dose curve; as a rule, active = well fitted curve in the direction sought with a large enough effect in the repeat runs; inconclusive = weak or mixed curves; inactive = no such curve, though single readings can be large; an effect the other way counts as inactive or inconclusive.

How the values were obtained:
[1] = qHTS RealTime-Glo MT Cell Viability Assay in HEK293 cells - 16 hour (AID 1224872); note: top concentration of the series differs between compounds; nearly all actives have a fitted effect of over 50% in size
Procedure, shortened: (§1)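 Luminescence generated by NanoLuc from substrate produced by living HEK293 cells served as the viability signal. Each value reflects the reading at its stated time point during continuous 40 h compound exposure at 37 C.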

[2] = qHTS RealTime-Glo MT Cell Viability Assay in HepG2 cells - 8 hour (AID 1224873); note: nearly all actives have a fitted effect of over 55% in size
Procedure, shortened: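 HepG2 cells mixed with RealTime-Glo MT reagents (NanoLuc plus cell-permeant prosubstrate) were seeded at 600 cells/well, incubated 5 h at 37 C/5% CO2, then pinned with compounds in DMSO; nonlytic luminescence tracked viability during 40 h treatment.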

[3] = qHTS RealTime-Glo MT Cell Viability Assay in HEK293 cells - 40 hour (AID 1224874); details: RealTime-Glo luminescence; max response: hits give low values; note: nearly all actives have a fitted effect of over 50% in size
Procedure, shortened: (§2)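 Viable HEK293 cells reduce a cell-permeant prosubstrate; the product diffuses out and is consumed by NanoLuc in the medium to give light. Compounds went in after a 5 h incubation and plates were read over the treatment course.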

[4] = A CellTox Green Cytotoxicity Assay to monitor cytotoxicity in HepG2 cells - 16 hour (AID 1224876); note: nearly all actives have a fitted effect of over 45% in size
Procedure, shortened: (§3)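 Using 1536-well format, dye-containing HepG2 suspension was seeded, allowed 5 h at 37 C/5% CO2, dosed by pintool with compounds, positive and negative controls, and imaged for fluorescence across 40 h.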

[5] = qHTS RealTime-Glo MT Cell Viability Assay in HepG2 cells - 32 hour (AID 1224877); note: nearly all actives have a fitted effect of over 55% in size
Procedure, shortened: (§4)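 Tox21 10K library screened in qHTS format on HepG2 cells carrying RealTime-Glo reagents. Compounds were added after a 5 h preincubation, and the luminescent signal from continuous culture was measured repeatedly during 40 h treatment.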

[6] = A CellTox Green Cytotoxicity Assay to monitor cytotoxicity in HepG2 cells - 24 hour (AID 1224878); note: nearly all actives have a fitted effect of over 45% in size; note: potency is the fitted concentration of half-maximal effect
Procedure, shortened: as §3

[7] = A CellTox Green Cytotoxicity Assay to monitor cytotoxicity in HepG2 cells - 40 hour (AID 1224879); note: nearly all actives have a fitted effect of over 40% in size; note: potency is the fitted concentration of half-maximal effect
Procedure, shortened: as §3

[8] = qHTS RealTime-Glo MT Cell Viability Assay in HEK293 cells - 0 hour (AID 1224880); note: top concentration of the series differs between compounds; nearly all actives have a fitted effect of over 45% in size
Procedure, shortened: as §2

[9] = A CellTox Green Cytotoxicity Assay to monitor cytotoxicity in HepG2 cells - 0 hour (AID 1224882); note: nearly all actives have a fitted effect of over 35% in size
Procedure, shortened: as §3

[10] = A CellTox Green Cytotoxicity Assay to monitor cytotoxicity in HepG2 cells - 32 hour (AID 1224883); note: nearly all actives have a fitted effect of over 50% in size; note: potency is the fitted concentration of half-maximal effect
Procedure, shortened: as §3

[11] = qHTS RealTime-Glo MT Cell Viability Assay in HepG2 cells - 16 hour (AID 1224885); note: nearly all actives have a fitted effect of over 50% in size
Procedure, shortened: as §4

[12] = qHTS RealTime-Glo MT Cell Viability Assay in HEK293 cells - 24 hour (AID 1224886)
Procedure, shortened: as §1

[13] = qHTS RealTime-Glo MT Cell Viability Assay in HEK293 cells - 8 hour (AID 1224887)
Procedure, shortened: as §2

[14] = qHTS RealTime-Glo MT Cell Viability Assay in HepG2 cells - 0 hour (AID 1224889); note: nearly all actives have a fitted effect of over 50% in size
Procedure, shortened: as §4

[15] = A CellTox Green Cytotoxicity Assay to monitor cytotoxicity in HepG2 cells - 8 hour (AID 1224890); note: nearly all actives have a fitted effect of over 45% in size
Procedure, shortened: as §3

[16] = qHTS assay to identify small molecule antagonists of the estrogen receptor alpha (ER-alpha) signaling pathway using the BG1 cell line in the presence of 0.1 nM 17-beta-estradiol - cell viability counter screen (AID 1259241); note: nearly all actives have a fitted effect of over 40% in size
Procedure, shortened: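 CellTiter-Fluor read (30 min, 37C) on ER-alpha/ERE-luc VM7Luc4E2 cells; 22 hr compound treatment; agonist 0.1 nM E2 final; same-well multiplex.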

[17] = A CellTox Green Cytotoxicity Assay to monitor cytotoxicity in HEK293 cells - 24 hour (AID 1224875)
Procedure, shortened: (§5)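 Fluorescence intensity, read at 0, 8, 16, 24, 32 and 40 h of compound treatment, reflected dye binding to DNA of dead HEK293 cells; compounds (23 nL, DMSO) were added 5 h after plating cells with reagent.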

[18] = A CellTox Green Cytotoxicity Assay to monitor cytotoxicity in HEK293 cells - 32 hour (AID 1224881); note: nearly all actives have a fitted effect of over 40% in size
Procedure, shortened: as §5

[19] = A CellTox Green Cytotoxicity Assay to monitor cytotoxicity in HEK293 cells - 8 hour (AID 1224884); note: nearly all actives have a fitted effect of over 35% in size
Procedure, shortened: as §5

[20] = A CellTox Green Cytotoxicity Assay to monitor cytotoxicity in HEK293 cells - 16 hour (AID 1224888); note: nearly all actives have a fitted effect of over 35% in size
Procedure, shortened: as §5

SMILES | Potency [1] | Potency [2] | max response [3] [%] | Potency [4] | Potency [5] | Potency [6] | Potency [7] | Potency [8] | Potency [9] | Potency [10] | Potency [11] | Potency [12] | Potency [13] | Potency [14] | Potency [15] | Potency [16] | Potency [17] | Potency [18] | Potency [19] | Potency [20]
CCCCCCCCCC(=O)N(C)C | inactive | inactive | -15.6 | inactive | inactive | inactive | inactive | inactive | inactive | inactive | inactive | inactive | inactive | inactive | inactive | inactive | – | – | – | –
Cc1ccc2ccc3cccc4ccc1c2c34 | inactive | inactive | – | inactive | inactive | inactive | inactive | inactive | inactive | inactive | inactive | – | inactive | inactive | inactive | inactive | inactive | inactive | inactive | inactive
C(=C/c1ccccc1)/c1ccccc1 | inactive | inactive | -13.3 | inactive | inactive | inactive | inactive | inactive | inactive | inactive | inactive | inactive | inactive | inactive | inactive | inactive | – | – | – | inactive
CC1=CP(=O)(c2ccccc2)CC1 (centres undefined) | inactive | inactive | 9.74 | inactive | – | inactive | – | inactive | inactive | inactive | inactive | inactive | inactive | inactive | inactive | inactive | – | – | – | inactive
CCN(CC)CCSC(=O)C(c1ccccc1)c1ccccc1 | inactive | inactive | -12.3 | inactive | inactive | inactive | – | inactive | inactive | – | inactive | inactive | inactive | inactive | inactive | inactive | – | – | inactive | –
O=Nc1ccc(NO)cc1 | inactive | inactive | – | inactive | inactive | inactive | inactive | inactive | inactive | inactive | inactive | inactive | inactive | inactive | inactive | inactive | inactive | inactive | inactive | inactive
CCN(CC)CCCN(c1ccccc1)C1Cc2ccccc2C1 | inactive | inactive | – | – | – | 23.9 µM (active) | 23.9 µM (active) | – | inactive | 23.9 µM (active) | inactive | – | inactive | inactive | inactive | inactive | inactive | inactive | – | inactive
